This is an account of results in PubChem BioAssay (Tox21).

Calls of active or inactive are those of the source. Where a call stands in place of a potency, no number is given. Calls follow the shape of the dose curve; as a rule, active = well fitted curve in the direction sought with a large enough effect in the signal ratio in the repeat runs (not every such curve was filed as active); inconclusive = weak or mixed curves, or effect the other way; inactive = no such curve, though single readings can be large or run the other way; the % refers to the signal ratio.
Potency is read from the fitted curve at half-maximal effect.

Estrogen receptor (Homo sapiens), sequence (P03372 whole entry, looked up): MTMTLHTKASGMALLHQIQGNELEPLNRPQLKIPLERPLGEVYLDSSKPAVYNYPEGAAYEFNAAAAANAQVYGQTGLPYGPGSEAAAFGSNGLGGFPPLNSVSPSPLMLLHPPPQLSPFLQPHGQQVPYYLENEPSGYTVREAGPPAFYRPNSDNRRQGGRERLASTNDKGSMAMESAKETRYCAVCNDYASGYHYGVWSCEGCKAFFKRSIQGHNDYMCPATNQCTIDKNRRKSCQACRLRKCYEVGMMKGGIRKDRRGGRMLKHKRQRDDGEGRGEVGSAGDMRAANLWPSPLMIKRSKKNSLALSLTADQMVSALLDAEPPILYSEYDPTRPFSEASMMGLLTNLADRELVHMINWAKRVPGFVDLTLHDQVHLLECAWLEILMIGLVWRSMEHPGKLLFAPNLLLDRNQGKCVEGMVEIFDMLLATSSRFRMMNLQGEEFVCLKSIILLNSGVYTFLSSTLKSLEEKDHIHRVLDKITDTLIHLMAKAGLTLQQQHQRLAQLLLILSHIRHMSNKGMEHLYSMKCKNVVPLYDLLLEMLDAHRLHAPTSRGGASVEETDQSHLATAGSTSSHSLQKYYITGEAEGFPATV

The assay concerns the target Estrogen receptor (Homo sapiens) (UniProt P03372). Put plainly: qHTS assay to identify small molecule antagonists of the estrogen receptor alpha (ER-alpha) signaling pathway (AID 743069). To be noted: HEK293 ER-alpha-UAS-bla, beta-lactamase ratio, antagonist mode; series mostly up to 69.4 µM. The text has this:
National Center for Advancing Translational Sciences [NCATS]
NIH Chemical Genomics Center [NCGC]
U.S. Environmental Protection Agency [EPA]
National Institutes of Environmental Health Sciences [NIEHS]
National Toxicology Program [NTP]
U.S. Food and Drug Administration [FDA]
Estrogen receptor (ER), a nuclear hormone receptor, plays an important role in development, metabolic homeostasis and reproduction. Two subtypes of ER, ER-alpha and ER-beta have similar expression patterns with some uniqueness in both types. Endocrine disrupting chemicals (EDCs) and their interactions with steroid hormone receptors like ER causes disruption of normal endocrine function. To identify the compounds that inhibit ER signaling, an ER-alpha-UAS-bla GripTiteTM cell line (Invitrogen, Carlsbad, CA, USA) containing a beta-lactamase reporter gene under the control of an Upstream Activator Sequence (UAS) stably integrated into HEK293 cells was used to screen the Tox21 10K compound library.
Tox21 Assay Protocol Summary:
ER-alpha-bla cells were cultured in assay medium containing 2% charcoal stripped FBS overnight in the culture flasks before the assay was performed. The cells were dispensed at 5,000 cells/5 uL of assay medium per well into black wall/clear-bottom 1536-well plates using a Multidrop Combi (ThermoFisher Scientific, Waltham, MA) dispenser. After the assay plates were incubated at a 37C and 5% CO2 for 4 hr, 23 nL of compounds dissolved in DMSO, positive controls or DMSO only was transferred to the assay plate by a Pintool station (Kalypsys, San Diego, CA), followed by addition of 1 uL of 17beta-estradiol in assay medium using a Flying Reagent Dispenser (Aurora Discovery, San Diego, CA). The plates were incubated at 37C and 5% CO2 for 18 hr. Then 1 uL of LiveBLAzerTM B/G FRET substrate was added using a Flying Reagent Dispenser, the plates were incubated at room temperature for 2 hours, and fluorescence intensity was measured by an Envision plate reader (PerkinElmer, Shelton, CT).
(In general: qHTS replaces the single test concentration by a dilution series.)
Regarding `CCOc1ccc(N=C(C)Nc2ccc(OCC)cc2)cc1`, the Potency result was “inactive”. Then `O=P(O)(O)C(O)(Cc1cnc2ccccn12)P(=O)(O)O`, with “inactive”. Then `O=C(NOC[C@H](O)CO)c1ccc(F)c(F)c1Nc1ccc(I)cc1F`, with “inactive”; and `OCC(S)CS` (stereo not given), with “inactive”; and `COC(F)(F)C(Cl)Cl`, with “inactive”. Then `Cn1nnnc1SCC1=C(C(=O)O)N2C(=O)[C@@H](NC(=O)[C@H](OC=O)c3ccccc3)[C@H]2SC1`, with “inactive”. As for `CC[C@H](CC[C@@H](C)[C@H]1CC[C@H]2[C@@H]3CC=C4C[C@@H](O)CC[C@]4(C)[C@H]3CC[C@]12C)C(C)C`, the Potency result is “inactive”. As for `CO/N=C(\C(=O)N[C@@H]1C(=O)N2C(C(=O)O)=C(CSc3nnnn3C)CS[C@H]12)c1csc(N)n1`, the Potency result was “inactive”. Regarding `CC1(C)S[C@@H]2[C@H](NC(=O)C(C(=O)O)c3ccsc3)C(=O)N2[C@H]1C(=O)O` (stereo not given in full), the Potency result is “inactive”. Then `O=C(O)c1ccc(OCCn2ccnc2)cc1`, with “inactive”; and `O=c1[nH]cnc2[nH]cc(CN3CCCCC3)c12`, with “inactive”; and `CC(C)CN(C[C@@H](O)[C@H](Cc1ccccc1)NC(=O)O[C@@H]1CCOC1)S(=O)(=O)c1ccc(N)cc1`, with “inactive”. Then `COc1cc(NCCCC(C)N)c2ncccc2c1` (stereo not given), with “inactive”; and `CCCCCCCCCCCCCCCC(=O)OCC(COC(=O)CCCCCCCCCCCCCCC)OC(=O)CCCCCCCCCCCCCCC`, with “inactive”.

For `CN(C)C=Nc1c(I)cc(I)c(CCC(=O)O)c1I`, the Potency result was “inactive”. For the compound `Nc1c(Br)cc(Br)cc1CNC1CCC(O)CC1` (stereo not given), the Potency result was “inactive”.

As to `N[C@H](CCC(=O)O)C(=O)O`, the Potency result is “inactive”. The value for `CN1CC(O)c2cc(N=NC(N)=O)c(O)cc21` (stereo not given) was “inactive”; that for `O=C(NNCS(=O)(=O)O)c1ccncc1` was “inactive”. For the compound `C[N+]1(C)[C@@H]2CC(OC(=O)C(O)(c3cccs3)c3cccs3)C[C@H]1[C@@H]1O[C@@H]12` (stereo not given in full), the Potency entry is “inactive”. Then `CCCCc1cc2c(=O)c(C(=O)OC)c[nH]c2cc1OCc1ccccc1`, with “inactive”. Turning to `O=S(=O)(O)CCCS(=O)(=O)O`, the Potency entry is “inactive”. In the case of `CCCCCCCCCCCCCCCCCCOP(=O)([O-])OC1CC[N+](C)(C)CC1`, the Potency entry is “inactive”. As for `NC(N)=NCC1COc2ccccc2O1` (stereo not given), the Potency result is “inactive”. For the compound `CO/N=C(\C(=O)N[C@@H]1C(=O)N2C(C(=O)OCOC(=O)C(C)(C)C)=C(/C=C\c3scnc3C)CS[C@H]12)c1csc(N)n1`, the Potency result is “inactive”. Then `O=C(O)c1cc(N=Nc2ccc(O)c(C(=O)O)c2)ccc1O`, with “inactive”; and `CO[C@@H]1[C@@H](O[C@@H]2O[C@H](C)[C@@H](O[C@H]3C[C@@](C)(O)[C@@H](O)[C@H](C)O3)[C@H](N(C)C)[C@H]2O)[C@@H](CC=O)C[C@@H](C)[C@@H](O[C@@H]2CC[C@H](N(C)C)[C@@H](C)O2)/C=C/C=C/C[C@@H](C)OC(=O)C[C@H]1O`, with “inactive”; and `CC1C(=O)CC2C3(C)CCC2(C(C)C(=O)O)C(=O)C13` (stereo not given), with “inactive”. Then `CC(O)[C@@H]1NC(=O)[C@H](Cc2ccccc2)NC(=O)[C@H](C(C)O)NC(=O)[C@H](CCCCN)NC(=O)[C@H](Cc2c[nH]c3ccccc23)NC(=O)[C@H](Cc2ccccc2)NC(=O)[C@H](Cc2ccccc2)NC(=O)[C@H](CC(N)=O)NC(=O)[C@H](CCCCN)NC(=O)[C@@H](NC(=O)CNC(=O)[C@H](C)N)CSSC[C@@H](C(=O)O)NC(=O)[C@H](CO)NC1=O` (stereo not given in full), with “inactive”. The value for `COc1cc([C@@H]2c3cc4c(cc3C(O[C@@H]3O[C@@H]5COC(c6cccs6)O[C@H]5[C@H](O)[C@H]3O)C3COC(=O)[C@@H]32)OCO4)cc(OC)c1O` (stereo not given in full) was 6.74 µM [inconclusive] (active); that for `CC[C@@]1(O)C(=O)OCc2c1cc1n(c2=O)Cc2cc3c([N+](=O)[O-])cccc3nc2-1` was 4.77 µM [inconclusive] (active). As to `CC(C)[C@H](N)C(=O)OCC(CO)OCn1cnc2c(=O)[nH]c(N)nc21` (stereo not given in full), the Potency result was “inactive”. Then `CCOC(=O)Cc1cccc(-c2cc(CCCCCCc3ccc(O[C@H]4O[C@H](COC(C)=O)[C@@H](OC(C)=O)[C@H](OC(C)=O)[C@@H]4OC(C)=O)c(-c4cccc(CC(=O)OCC)c4)c3)ccc2O[C@H]2O[C@H](COC(C)=O)[C@@H](OC(C)=O)[C@H](OC(C)=O)[C@@H]2OC(C)=O)c1`, with “inactive”. As for `Cc1ccc(C2(O)CCN(CCCC(=O)c3ccc(F)cc3)CC2)cc1`, the Potency entry is “inactive”. Take `CC1(C)S[C@@H]2[C@H](NC(=O)Cc3ccccc3)C(=O)N2[C@H]1C(=O)O`: the Potency entry was “inactive”. The value for `O=C(OC[C@H]1O[C@](O)(COC(=O)c2cccnc2)[C@@H](OC(=O)c2cccnc2)[C@@H]1OC(=O)c1cccnc1)c1cccnc1` was “inactive”; that for `CCOC(=O)COc1ccc2c(C)c(CCN(CC)CC)c(=O)oc2c1` was “inactive”; that for `CC(Oc1ccccc1)C(=O)N[C@@H]1C(=O)N2[C@@H]1SC(C)(C)[C@@H]2C(=O)O` (stereo not given in full) was “inactive”. As for `CCCCCCCCCCCCCCCCSCC(COC)COP(=O)([O-])OCC[N+](C)(C)C` (stereo not given), the Potency is 21.3 µM [inhibitor] (active).

As for `CCCCC/C=C\CCC(=O)N[C@H]1[C@H](Oc2c3cc4cc2Oc2ccc(cc2Cl)[C@@H](O[C@@H]2O[C@H](CO)[C@@H](O)[C@H](O)[C@H]2NC(C)=O)[C@@H]2NC(=O)[C@H](NC(=O)[C@@H]4NC(=O)[C@H]4NC(=O)[C@@H](Cc5ccc(c(Cl)c5)O3)NC(=O)[C@H](N)c3ccc(O)c(c3)Oc3cc(O)cc4c3)c3ccc(O)c(c3)-c3c(O[C@H]4O[C@H](CO)[C@@H](O)[C@H](O)[C@@H]4O)cc(O)cc3[C@@H](C(=O)O)NC2=O)O[C@H](CO)[C@@H](O)[C@@H]1O`, the Potency entry was “inactive”.
